Assay outcomes: PubChem, several laboratories
MPTP inh = mitochondrial permeability transition pore inhibitors, primary screen, biochemical, isolated mouse mitochondria, absorbance. inhibition, % at 10 µM. 1.4% of 360,000 active. Ca2+ swelling absorbance, 30 min;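 active = inhibition of 50% or more, scaled per plate between neutral and stimulator controls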
CRFR2-BP antag = antagonists of CRF-BP/CRF-R2 complex, primary screen, cell-based, HEK293, calcium dye fluorescence, uHTS. AID 588475, 2011. CRF-induced calcium fluorescence. inhibition, % at 11.8 µM. 0.59% of 350,000 active;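 active = inhibition of the ligand-induced calcium signal above about 50% at the single tested concentration, limit read from the data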
TMEM16A act = TMEM16A chloride channel activators or potentiators, primary screen, cell-based, HTS; AID 623877, 2012; B-score at 10 µM; HEK293 TMEM16A/YFP-H148Q/I152L, iodide quench fluorescence; hits give low values; Anoctamin-1 (Mus musculus), Q8BHY3; 0.3% of 340,000 active;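 active = fluorescence-ratio B-score plate-corrected deviation score at least 3 library SD below zero, with starting fluorescence score within 5 deviations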;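 also: channel opened by trigger with iodide after compound preincubation; score built on the fluorescence ratio of max minus min over baseline; more negative score means more quench and so TMEM16A activation or potentiation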
CRFBP-R2 agonist = agonists of CRF-BP/CRF-R2 complex, primary screen, cell-based, HEK293, calcium dye fluorescence, uHTS. calcium dye fluorescence (FLIPR); percent of saturating CRF peptide response. activation, % at 13.2 µM. 0.46% of 350,000 active. AID 588473, 2011;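 active = activation of at least 50%, plus an integration ratio under a set limit after plate pattern correction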
ANO1 block = TMEM16A chloride channel inhibitors, primary screen, cell-based, HTS; normalized B-score (activity score, 25-100; higher = stronger inhibition) at 10 µM; HEK293 TMEM16A/YFP iodide influx fluorescence, ionomycin; Anoctamin-1 (Mus musculus), Q8BHY3; 1.2% of 310,000 active;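 active = ratio plate-corrected score three or more library SD toward inhibition, starting fluorescence score within five deviations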;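 also: score derived from kinetic fluorescence span divided by baseline fluorescence per well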
GRIN3A LBD mod = binders of NR3A ligand-binding domain, primary screen, biophysical, differential scanning fluorimetry, uHTS; NR3A LBD differential scanning fluorimetry, Tm shift; 0% = protein alone, 100% = glycine-bound protein; Tm shift relative to glycine control, % at 25 µM; 2.5% of 340,000 active;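 active = melting temperature shift of at least 10% of the positive control shift, at one fixed dose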
TMEM16A reconf = TMEM16A chloride channel inhibitors, confirmation, cell-based, re-confirmation; inhibition, % at 10 µM; shares compounds with ANO1 block; AID 652189, 2013; 39% of 2,300 active; HEK293 TMEM16A/YFP-H148Q, iodide quench fluorescence; ionomycin added to raise cell calcium;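 active = mean duplicate percent inhibition, scaled so buffer wells are 0 and the reference blocker 100, over three buffer SD above buffer mean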
TMEM16A Ca cntr = calcium mobilization in TMEM16A/YFP HEK293 cells, confirmation, counter-screen for TMEM16A inhibitor project | calcium response (% of ionomycin), % at 10 µM | shares compounds with ANO1 block | 2% of 2,300 active | Fluo4 calcium mobilization;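 active = duplicate-averaged calcium signal over 20% of the ionomycin maximum, relative to buffer baseline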;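 also: each well's signal is peak minus trough fluorescence divided by its pre-addition baseline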
YFP-HEK293 quench = iodide YFP quench changes in parental YFP-HEK293, counter-screen for TMEM16A inhibitor project, cell-based. AID 652233, 2013. shares compounds with ANO1 block. YFP ratio F(max-min)/F0 at 10 µM. 2,300 tested, under 10 active. ionomycin;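 active = yellow fluorescent protein signal ratio exceeding the buffer control mean by over 5 SD of those controls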;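 also: ratio is mean of duplicate wells from kinetic YFP trace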
ClC-1 rat inh = ClC-1 chloride channel inhibition, selectivity assay for TMEM16A inhibitor project, cell-based, voltage-dependent ClC-1. shares compounds with ANO1 block. CHO ClC-1-YFP, iodide influx fluorescence quench; iodide control reads 0, buffer control 100. ratio percent, % at 10 µM. 2,300 tested, under 10 active. AID 652236, 2013;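 active = duplicate-mean ratio percent above the mean of iodide-only control wells, which defines zero, plus 5 of their SD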;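 also: higher percent means stronger block of ClC-1 iodide influx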
Each line names hits and unclear results; the compound was inactive in the other large screens (follow-up assays come after a bar, where shown); ! = not confirmed by another sample. Rows were chosen to be rich in hits. Some 5.1% of all compounds tested hit in one or more screens of this group.

C/C(=N\OC(=O)NC1CCCCC1)c1sc(-c2ccccc2)nc1C	ANO1 block 25 | TMEM16A reconf 25.0% | TMEM16A Ca cntr inactive | YFP-HEK293 quench inactive | ClC-1 rat inh inactive
CCOC(=O)C1CCCN(S(=O)(=O)c2ccc3c(c2)N(C(C)=O)CCO3)C1 (configuration not stated)	none
O=c1[nH]c(/C=C/c2ccc([N+](=O)[O-])cc2)c([N+](=O)[O-])c(=O)[nH]1	none
CN1/C(=C\C(=O)COC(=O)c2ccc(O)c(O)c2)C(C)(C)c2ccccc21	ANO1 block 100 (no result: MPTP inh, TMEM16A act) | TMEM16A reconf 70% | TMEM16A Ca cntr inactive | YFP-HEK293 quench inactive | ClC-1 rat inh inactive
O=C(Nc1ccc(S(=O)(=O)N2CCCC2)cc1)c1ccc(OCC2CCCO2)cc1 (configuration not stated)	ANO1 block 25 | TMEM16A reconf 20.0% | TMEM16A Ca cntr inactive | YFP-HEK293 quench inactive | ClC-1 rat inh inactive
CC(=O)Nc1ccc(NC(=O)Cn2cnc(S(=O)(=O)N3CCOCC3)c2)cc1	none
O=C(CSCc1nc2ccccc2[nH]1)N1CCN(c2ccc(F)cc2)CC1	ANO1 block 25 | TMEM16A reconf 20% | TMEM16A Ca cntr inactive | YFP-HEK293 quench inactive | ClC-1 rat inh inactive
O=C(C1CCC(=O)N(C2CC2)C1)N1CCC(Oc2cccc(C(F)(F)F)c2)CC1 (configuration not stated)	none (no result: ANO1 block)
O=S(=O)(Nc1nc(-c2ccccc2)cs1)c1cc(Cl)ccc1Cl	ANO1 block 25 | TMEM16A reconf 24% | TMEM16A Ca cntr inactive | YFP-HEK293 quench inactive | ClC-1 rat inh inactive
CNS(=O)(=O)c1cccc(C(=O)OCC(=O)/C=C2/N(C)c3ccccc3C2(C)C)c1	none | TMEM16A reconf 21% | TMEM16A Ca cntr inactive | YFP-HEK293 quench inactive | ClC-1 rat inh inactive
COc1ccc(/C=C/c2nc(C#N)c(NCCN(C)C)o2)cc1OC	none
O=C(COc1ccccc1)N=C1SC2CS(=O)(=O)CC2N1c1cccc(F)c1 (configuration not stated)	none
O=C(C[C@H]1C/C=C\CC[C@H](Cc2ccc(F)cc2)C(=O)OCCNC1=O)NCCO	none (no result: ANO1 block)
COc1ccc(CNC(=O)c2cccs2)cc1	none
O=C1OC(c2ccccc2)=N/C1=C/c1cccc(OC(=O)c2cccs2)c1	ANO1 block 25 | TMEM16A reconf inactive | TMEM16A Ca cntr inactive | YFP-HEK293 quench inactive | ClC-1 rat inh inactive
CNC(=O)COC(=O)c1ccccc1C(=O)c1ccc(Cl)c([N+](=O)[O-])c1	none (no result: ANO1 block)
NC1=NC2OC(CO)C(O)C2O1 (configuration not stated)	none (no result: TMEM16A act, ANO1 block, GRIN3A LBD mod)
O=C1C(Cl)=C(N2CCCC2)C(=O)N1c1ccc(F)cc1	none
CC12CC3(C)CC(C)(C1)CC(C(=O)NC1=NCCS1)(C2)C3	ANO1 block 25 | TMEM16A reconf inactive | TMEM16A Ca cntr inactive | YFP-HEK293 quench inactive | ClC-1 rat inh inactive
COc1ccc(Cl)cc1C(=O)CSc1nnnn1C1CCCC1	none
